KCNQ2 inh = rat KCNQ2 potassium channel inhibitors, primary screen, cell-based, CHO-K1, FluxOR thallium flux, B-score; Potassium voltage-gated channel subfamily KQT member 2 (Rattus norvegicus), O88943; 20 min; stronger effect = lower value; B-score at 10 µM; 310,000 compounds, 1.1% hits;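 active = fluorescence ratio B-score at most minus 3 library SDs, with starting brightness B-score within 2 library SDs, cut at about -5.5 in these data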
KCNQ2 enhance = potentiators of rat KCNQ2 potassium channel. 310,000 compounds, 0.54% hits. Potassium voltage-gated channel subfamily KQT member 2 (Rattus norvegicus), O88943. B-score at 10 µM. CHO-K1 KCNQ2, FluxOR thallium flux fluorescence; stronger effect = higher value;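 active = fluorescence ratio B-score at least 3 SD of library B-scores, with initial fluorescence B-score within 3 of them, cut at about 5.3 in these data; same plate scores as AID 2156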;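 note: B-score of peak minus minimum over baseline fluorescence ratio after K+ and Tl+ stimulus; positive B-score means potentiation of KCNQ2 with more thallium influx and brighter signal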
Kir21 conf inh = mouse Kir2.1 channel blockers, retest, confirmation, cell-based, FluxOR thallium flux, duplicate; shares compounds with KCNQ2 enhance; AID 2032, 2009; Kir2.1-expressing cells, FluxOR thallium flux fluorescence; stronger effect = lower value; 2,300 compounds, 41% hits; Tl flux remaining, % of negative control (stronger effect = lower value), % at 10 µM;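 active = Primary-screen hit whose thallium flux fell at least 3 control SD below untreated wells in both duplicates, with normal baseline fluorescence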;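 note: 0% = blank wells without stimulus and 100% = stimulated no-compound controls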
HEK293 ctr = counter-screen for Kir2.1 inhibitors: effect in parental HEK293 cells | shares compounds with KCNQ2 enhance | FluxOR thallium flux fluorescence; 0% = unstimulated blank wells | FluxOR signal as % of negative control (100 = no effect), % at 10 µM | 2,300 compounds, 19% hits;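 active = dye signal at least 3 control SD above or below untreated wells in both duplicates, raw fluorescence within 3, either direction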;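 note: percent is based on the flux ratio of peak minus minimum fluorescence over baseline F0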
CHO-K1 ctr = nonspecific thallium flux increase in parental CHO-K1, confirmation, counter-screen for KCNQ2 potentiator project, cell-based, FluxOR thallium flux, duplicate. shares compounds with KCNQ2 enhance. parental CHO-K1 cells, FluxOR thallium flux fluorescence; zero = vehicle mean+3SD, 100% = vehicle-minus-blank window. activity increase over 3SD of controls, % at 10 µM. 1,200 compounds, 43% hits. AID 2282, 2010;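 active = signal rise of at least 3 SD above the untreated control mean, in both duplicate wells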;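 note: counter screen of KCNQ2 potentiator hits so any rise reflects channel-independent effects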
KCNQ1 sel pot = human KCNQ1 channel potentiation off-target, confirmation, selectivity assay for KCNQ2 potentiator project, cell-based, CHO, FluxOR thallium flux | shares compounds with KCNQ2 enhance | activation over 3SD threshold, % at 10 µM | 1,200 compounds, 28% hits | CHO KCNQ1 stable, FluxOR thallium flux fluorescence; beyond 3SD, as % of vehicle-control signal | AID 2283, 2010;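 active = fluorescence ratio rise of at least 3 SD of vehicle wells above their mean, in both replicate wells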;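 note: 0% = vehicle mean plus 3 SD and 100% = vehicle minus unstimulated blank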
Target sequence (P51787 whole entry, looked up): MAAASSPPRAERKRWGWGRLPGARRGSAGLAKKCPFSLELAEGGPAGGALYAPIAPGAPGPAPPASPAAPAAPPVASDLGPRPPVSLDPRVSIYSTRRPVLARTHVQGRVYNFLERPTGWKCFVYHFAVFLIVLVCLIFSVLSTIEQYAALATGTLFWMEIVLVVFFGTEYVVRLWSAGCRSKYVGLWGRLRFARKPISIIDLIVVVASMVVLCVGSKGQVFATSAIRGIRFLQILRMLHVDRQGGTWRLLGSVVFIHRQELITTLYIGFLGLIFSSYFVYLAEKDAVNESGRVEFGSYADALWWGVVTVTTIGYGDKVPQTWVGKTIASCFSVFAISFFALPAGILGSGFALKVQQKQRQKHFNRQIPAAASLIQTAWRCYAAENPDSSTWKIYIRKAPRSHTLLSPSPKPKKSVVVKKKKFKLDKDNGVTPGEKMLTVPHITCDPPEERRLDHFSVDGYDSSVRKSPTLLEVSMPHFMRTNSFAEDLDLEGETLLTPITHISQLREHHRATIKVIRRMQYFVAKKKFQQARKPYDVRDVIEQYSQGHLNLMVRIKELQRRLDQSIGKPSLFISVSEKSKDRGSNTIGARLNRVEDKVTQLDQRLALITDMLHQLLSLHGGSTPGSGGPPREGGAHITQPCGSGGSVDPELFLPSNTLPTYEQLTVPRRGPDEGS
KCNQ2 pot confirm = rat KCNQ2 channel potentiators, confirmation, cell-based, CHO, FluxOR thallium flux, duplicate. shares compounds with KCNQ2 enhance. AID 2287, 2010. 1,200 compounds, 68% hits. potentiation, less the hit threshold, % at 10 µM. CHO-KCNQ2 cells, FluxOR thallium flux fluorescence;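 active = fluorescence ratio rising 3 SD or more over the vehicle control mean in both replicates, plus primary screen hit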;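 note: peak minus minimum thallium fluorescence divided by baseline after K/Tl stimulus; 0% = vehicle mean plus 3 SD and 100% = vehicle minus unstimulated blank difference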
Kir2-1 sel = mouse Kir2.1 channel activation off-target, confirmation, selectivity assay for KCNQ2 potentiator project, cell-based, HEK293, FluxOR thallium flux; AID 2345, 2010; HEK293 Kir2.1, FluxOR thallium flux fluorescence; activity over 3SD threshold, % at 10 µM; shares compounds with KCNQ2 enhance; 1,200 compounds, 2% hits;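 active = fluorescence ratio rise of at least 3 SD above the vehicle-control mean, seen in both replicates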;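 note: 0% = vehicle mean plus 3 SD and 100% = vehicle minus no-stimulus blank window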
KCNQ2 W236L pot = potentiators of retigabine-insensitive KCNQ2 W236L, mechanism study for KCNQ2 potentiator project, cell-based, rat KCNQ2 W236L, CHO, automated patch clamp. current increase over 3SD of negative controls (%), stronger effect = higher value, % at 25 µM. shares compounds with KCNQ2 enhance. automated patch clamp current. 940 compounds, 10% hits;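 active = current increase at least 3 SD of the untreated controls above them in both duplicate recordings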
* = called active by the depositor; i = inactive; · = not tested or not shown. The list is not random: actives were taken first. Their share in the collection is about 1.6%.

SMILES	KCNQ2 inh	KCNQ2 enhance	Kir21 conf inh	HEK293 ctr	others
CCCn1c(NCc2cccc(OC)c2O)nc2ccccc21	i	·	·	·
COc1ccc(Cc2noc(CN3CCN(Cc4cccc(Cl)c4)CC3)n2)cc1OC	i	7.2*	i	i	CHO-K1 ctr=43*;KCNQ1 sel pot=-16;KCNQ2 pot confirm=-26;Kir2-1 sel=-14
COc1cc(/C=C2\SC(=Nc3ccccc3)N(CCc3c[nH]c4ccccc34)C2=O)ccc1OC(C)C(=O)O (centres undefined)	i	·	·	·
CCOCCOc1cccc(C(=O)NC(c2ccccc2)c2ccccc2)c1	i	·	·	·
CCCCCOC(=O)Cn1c(=O)oc2ccccc21	i	·	·	·
O=C(Cc1ccccc1)NCCc1cccc(Cl)c1	i	11*	i	i	CHO-K1 ctr=-12;KCNQ1 sel pot=-13;KCNQ2 pot confirm=23*;Kir2-1 sel=-38;KCNQ2 W236L pot=i
COc1ccc(NC(=S)N(CCCN2CCOCC2)Cc2ccco2)cc1	i	·	·	·
O=C(CC(=O)c1cc(Cl)ccc1O)c1ccccc1	i	5.3*	i	130%*	CHO-K1 ctr=-5;KCNQ1 sel pot=-16;KCNQ2 pot confirm=-3;Kir2-1 sel=-14;KCNQ2 W236L pot=i
CC(=O)Nc1ccc(C(=O)N/N=C/c2cc(Br)cc(Br)c2O)cc1	i	·	·	·
Cc1ccc(C(=O)CC(=O)c2cc(Cl)ccc2O)cc1	i	6*	i	i	CHO-K1 ctr=-18;KCNQ1 sel pot=-30;KCNQ2 pot confirm=27*;Kir2-1 sel=-39;KCNQ2 W236L pot=i
O=C(C(Cc1ccccc1)n1cccc1)N1CCN(Cc2ccccc2)CC1 (centres undefined)	i	·	·	·
COc1ccc(Br)c(C(=O)NCC2CCCCC2)c1	i	·	·	·
CC(C)c1nnc(SCC(=O)NCCC2=CCCCC2)n1N	i	5.9*	i	i	CHO-K1 ctr=-17;KCNQ1 sel pot=2.2*;KCNQ2 pot confirm=24*;Kir2-1 sel=-21;KCNQ2 W236L pot=2.6%*
CCN(CC)S(=O)(=O)c1ccc(OC)c(NC(=O)C2CC(=O)N(c3ccc4c(c3)OCCO4)C2)c1 (centres undefined)	i	·	·	·
CS(=O)(=O)N1CCCC(C(=O)Nc2cccc(F)c2)C1 (centres undefined)	i	·	·	·
CCOC(=O)c1c(S(=O)(=O)N2CCCC(C(=O)Nc3ccc(C)cn3)C2)c(C)n(C)c1C (centres undefined)	i	·	·	·
N#Cc1c(-c2ccco2)nc(SCC(=O)Nc2cccc(Cl)c2)[nH]c1=O	i	5.5*	i	i	CHO-K1 ctr=-13;KCNQ1 sel pot=-7;KCNQ2 pot confirm=7.4*;Kir2-1 sel=-30;KCNQ2 W236L pot=i
Cc1cc(O)cc(C)c1NS(=O)(=O)c1ccc2ccccc2c1	i	2.7	56%*	i
Cc1onc(-c2c(Cl)cccc2Cl)c1C(=O)NN1CCCCCC1	i	·	·	·
CCCCCC(=O)Cc1cc(O)cc2c1C(=O)Oc1cc(O)c(C(=O)O)c(CCCCC)c1O2	i	7.5*	i	i	CHO-K1 ctr=-8;KCNQ1 sel pot=43*;KCNQ2 pot confirm=8.8*;Kir2-1 sel=-21;KCNQ2 W236L pot=i
CCOC(=O)C1=C(C)N=c2s/c(=C\c3ccc(C(=O)O)cc3)c(=O)n2C1c1ccc(F)cc1 (centres undefined)	i	7*	i	i	CHO-K1 ctr=11*;KCNQ1 sel pot=-30;KCNQ2 pot confirm=-12;Kir2-1 sel=-45;KCNQ2 W236L pot=i
CC(O)[C@H]1CNC(=O)C(=O)N1CC1(c2ccccc2)CC1 (some centres undefined)	i	3.9	·	·
CN(NS(=O)(=O)c1ccc(Cl)cc1)c1ncc(C(F)(F)F)cc1Cl	i	3.4	58%*	i
COc1ccc(OC)c(C(c2nnnn2Cc2ccco2)N2CCN(C)CC2)c1 (centres undefined)	i	·	·	·
O=c1cc(CN2CCc3ccccc32)c2ccc(O)cc2o1	i	·	·	·
SMILES	KCNQ2 inh	KCNQ2 enhance	Kir21 conf inh	HEK293 ctr	others
Cc1ccc(-n2c(C)nn(CCOc3ccccc3)c2=O)cc1	i	0.23	·	·
CCOC(=O)C1CCCN(C(=O)c2cc(Nc3ccc(OC)c(OC)c3)nc3ccccc23)C1 (centres undefined)	i	·	·	·
Cc1ccc(NC(=S)NCc2ccc(F)cc2)c(C)c1	i	5.5*	i	i	CHO-K1 ctr=-7;KCNQ1 sel pot=-8;KCNQ2 pot confirm=42*;Kir2-1 sel=-53;KCNQ2 W236L pot=i
O=C(CSCc1cnn(-c2ccccc2)c1-n1cccc1)NCc1cccs1	i	·	i	i
O=C(O)c1cnc(-c2ccccc2)nc1Oc1ccccc1	i	·	·	·
O=C(Oc1ccc(C(=S)N2CCOCC2)cc1Cl)c1ccccc1F	i	·	69%*	i
Fc1ccc(-n2cc(-c3ccccc3)c3c(=S)nc[nH]c32)cc1	i	6.4*	i	182%*	CHO-K1 ctr=-18;KCNQ1 sel pot=-17;KCNQ2 pot confirm=7.9*;Kir2-1 sel=-24;KCNQ2 W236L pot=i
Clc1ccc(-c2nc3ccccc3[nH]2)cn1	i	4.2	·	·
COc1ccccc1-c1csc(NC(=O)c2ccc(N3C(=O)CCC3=O)cc2)n1	i	·	·	·
Cc1nn(CC(=O)Nc2ccc(S(=O)(=O)N(C)C)cc2)c(C)c1[N+](=O)[O-]	i	1.1	·	·
Cc1ccccc1-c1cc(C(=O)N2CCCC2)c2ccccc2n1	i	0.36	·	·
CCCCCCCCCCCNC(=O)c1ccoc1C	i	13*	·	·	CHO-K1 ctr=-20;KCNQ1 sel pot=66*;KCNQ2 pot confirm=37*;Kir2-1 sel=-64;KCNQ2 W236L pot=i
COc1ccccc1CNC(=O)C1CCCN(S(=O)(=O)c2ccc3c(c2)C(C)(C)C(=O)N3C)C1 (centres undefined)	i	·	·	·
CCOC(=O)/C(=C\Nc1ccccc1C(F)(F)F)Sc1ncc(C(F)(F)F)cc1Cl	i	·	·	·
Cc1nnc2n(-c3ccccc3)c(=O)c3c4c(sc3n12)COC(C(C)C)C4 (centres undefined)	i	0.2	·	·
C=CCOC(=O)C1=C(C)NC(SC)=C(C#N)C1c1ccc(OCC)cc1 (centres undefined)	i	·	·	·
CC(=O)N1CCc2cc(S(=O)(=O)CCC(=O)N(C)c3cc(C)ccc3C)ccc21	i	0.08	·	·
Oc1ccccc1-c1n[nH]c(=S)n1Cc1ccccc1	i	3.3	·	·
COc1ccccc1C/C(N)=N/OC(=O)c1ccco1	i	2.2	·	·
Cc1ccccc1NC(=O)C(C)c1cccc(C(=O)c2ccccc2)c1 (centres undefined)	i	5.3	i	i	CHO-K1 ctr=117*;KCNQ1 sel pot=13*;KCNQ2 pot confirm=16*;Kir2-1 sel=-29;KCNQ2 W236L pot=i

Source: PubChem
